Compound activity as filed in PubChem.
Shown are actives, neighbours in structure and some others; about 3.9% of the full set was active somewhere.
BoNT-A LC inh2 – blocks Botulinum neurotoxin A light chain protease; AID 588499; multiplex microsphere protease substrate cleavage, flow cytometry; inhibition, % at 10 µM; 0.17% of 360,000 active; note: plate controls were buffer without enzyme for full effect and enzyme alone for no effect
Bead autofluor – counter-screen for toxin protease inhibitors: compound fluorescence | fluorescence intensity (no concentration beside the values) | AID 624483 | 3.1% of 360,000 active | compound autofluorescence counterscreen, microsphere flow cytometry; hits give high values; in the data active = fluorescence intensity above about 16000; inconclusive = no clear call, values can overlap the other calls
MazF activator – activators of E. coli MazEF toxin-antitoxin RNase; FAM/BHQ RNA-DNA oligo cleavage fluorescence, 5 h; activation, % at 20 µM; 0.32% of 350,000 active; AID 504720; in the data active = activation above about 50%
Target sequence (P0AE70 whole entry, looked up): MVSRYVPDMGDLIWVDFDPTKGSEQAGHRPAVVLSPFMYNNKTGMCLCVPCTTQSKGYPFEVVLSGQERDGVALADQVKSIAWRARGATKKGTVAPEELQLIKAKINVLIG
BoNT-F LC inh – BoNT F light chain protease inhibition; Multiplex microsphere protease cleavage assay, flow cytometry; inhibition, % at 10 µM; 0.22% of 360,000 active; in the data active = inhibition above about 35%, passing the limit was not always enough; inconclusive = no clear call, values can overlap the other calls; note: plate controls were buffer without enzyme for full effect and enzyme alone for no effect
Vc quorum ag – inducers of Vibrio cholerae quorum light production without autoinducers | V. cholerae BH1578 lux reporter, luminescence, 6 h | 0.16% of 350,000 active | activation, % at 18.7 µM; in the data active = activation mostly above about 9.7%, no sharp cut-off; inconclusive = no clear call, values can overlap the other calls; inactive = mostly below about 3.7%
Anthrax LF inh2 – blocks Bacillus anthracis lethal factor protease | P15917 | multiplex microsphere protease cleavage assay, LF | inhibition, % at 10 µM | 0.12% of 360,000 active | AID 588501; note: plate controls were buffer without enzyme for full effect and enzyme alone for no effect
* marks the source's active call; other numbers are inactive results. Cut-off read from the data, not from the text of the source, unless noted: active = inhibition above about 30%; inconclusive = no clear call, values can overlap the other calls; inactive = below that.

What do the screens show for `COc1cccc(C(=O)NNC2=CC(=O)CC(C)(C)C2)c1`?
BoNT-A LC inh2: -1; Bead autofluor: 20933*; MazF activator: 0; BoNT-F LC inh: -4; Vc quorum ag: 0; Anthrax LF inh2: -2

What do the screens show for `CC(C)(C)NC(=O)C1c2ccccc2OCC(=O)N1CCCN1CCOCC1` (stereo not given)?
BoNT-A LC inh2: 0; Bead autofluor: 5486; BoNT-F LC inh: 3; Anthrax LF inh2: 2

What do the screens show for `COc1ccccc1OCCOCCn1cnc2ccccc2c1=O`?
BoNT-A LC inh2: inconclusive; Bead autofluor: 19899*; MazF activator: 2; BoNT-F LC inh: 2; Vc quorum ag: -5; Anthrax LF inh2: -1

How did COC(=O)C1=C(C)NC(C)=C(C(=O)OC)C1C(=O)OCC(=O)NC1CCCCC1C (stereo not given) do in these assays?
BoNT-A LC inh2: -1; Bead autofluor: 3567; MazF activator: 5; BoNT-F LC inh: -1; Vc quorum ag: 0; Anthrax LF inh2: -4

What do the screens show for `CSc1nncc(=O)[nH]1`?
BoNT-A LC inh2: -2; Bead autofluor: 21213*; MazF activator: -8; BoNT-F LC inh: -4; Vc quorum ag: -1; Anthrax LF inh2: 2

Results for CC(C)NS(=O)(=O)c1ccc(N2C(=O)c3ccccc3C2=O)cc1 ?
BoNT-A LC inh2: 3; Bead autofluor: 19293*; MazF activator: 0; BoNT-F LC inh: 4; Vc quorum ag: 0; Anthrax LF inh2: -3

What do the screens show for `Cc1ccc(S(=O)(=O)N2CCOCC2)cc1C(=O)Nc1c(C)n(C)n(-c2ccccc2)c1=O`?
BoNT-A LC inh2: inconclusive; Bead autofluor: 22630*; MazF activator: -2; BoNT-F LC inh: -3; Vc quorum ag: inactive; Anthrax LF inh2: -4

How did CC1(c2ccccc2)NC(=O)N(CC(=O)Nc2ccccc2C(=O)NC2CC2)C1=O (stereo not given) do in these assays?
BoNT-A LC inh2: 1; Bead autofluor: 5661; MazF activator: -5; BoNT-F LC inh: 6; Vc quorum ag: 2; Anthrax LF inh2: 1

What do the screens show for `O=C(Cc1ccc(-n2c(=S)[nH]c3ccccc3c2=O)cc1)N1CCN(c2ccccc2)CC1`?
BoNT-A LC inh2: -1; Bead autofluor: 22575*; MazF activator: 13; BoNT-F LC inh: -2; Vc quorum ag: inactive; Anthrax LF inh2: -6

How did CCOc1ccc(NC(=O)CCn2ccnc2)cc1 do in these assays?
BoNT-A LC inh2: 0; Bead autofluor: 3549; MazF activator: 6; BoNT-F LC inh: 4; Vc quorum ag: -1; Anthrax LF inh2: -3

Results for O=C(c1ccccc1)C(CN1CCCCC1)c1ccccc1 (stereo not given) ?
BoNT-A LC inh2: 1; Bead autofluor: 2805; MazF activator: 10; BoNT-F LC inh: 2; Vc quorum ag: inactive; Anthrax LF inh2: 2

What do the screens show for `O=C(NCC1CCCO1)c1nn2c(C(F)(F)F)cc(-c3ccco3)nc2c1Cl` (stereo not given)?
BoNT-A LC inh2: 3; Bead autofluor: 5131; MazF activator: 8; BoNT-F LC inh: 2; Vc quorum ag: 0; Anthrax LF inh2: 0

How did CSc1nc(N)nc(SCC(=O)C23CC4CC(CC(C4)C2)C3)c1C#N do in these assays?
BoNT-A LC inh2: -1; Bead autofluor: 19688*; MazF activator: -6; BoNT-F LC inh: -3; Vc quorum ag: inactive; Anthrax LF inh2: -4

Results for c1ccc(CSc2nnc(-c3cccs3)n2Cc2ccco2)cc1 ?
BoNT-A LC inh2: -5; Bead autofluor: 20965*; MazF activator: 8; BoNT-F LC inh: -7; Vc quorum ag: 2; Anthrax LF inh2: -1

How did COc1ccc(C(=O)CN(C(=O)c2ccc(Cl)cc2)N2C(=O)C3CCCCC3C2=O)cc1 (stereo not given) do in these assays?
BoNT-A LC inh2: inconclusive; Bead autofluor: 11113; MazF activator: 7; BoNT-F LC inh: 38*; Vc quorum ag: -2; Anthrax LF inh2: -21

Results for O=C(Nc1ccc2c(c1)OCCO2)N1CCN(Cc2ccccc2)CC1 ?
BoNT-A LC inh2: 1; Bead autofluor: 4724; MazF activator: 3; BoNT-F LC inh: 5; Vc quorum ag: 0; Anthrax LF inh2: 2

What do the screens show for `COc1ccc(CN(C(=O)CN2C(=O)C(C)Oc3ccccc32)C2CCCC2)c(OC)c1` (stereo not given)?
BoNT-A LC inh2: -1; Bead autofluor: 7941; MazF activator: 2; BoNT-F LC inh: -7; Vc quorum ag: inactive; Anthrax LF inh2: -6

Results for COc1ccc(CN2CCC(=O)NC2=O)cc1 ?
BoNT-A LC inh2: -6; Bead autofluor: 25338*; MazF activator: 1; BoNT-F LC inh: -4; Vc quorum ag: inactive; Anthrax LF inh2: 0

How did CC(C)CC1Nc2ncnc(N3CCN(c4ccccn4)CC3)c2N(Cc2ccccc2)C1=O (stereo not given) do in these assays?
BoNT-A LC inh2: -2; Bead autofluor: 3778; MazF activator: -5; BoNT-F LC inh: -2; Vc quorum ag: -4; Anthrax LF inh2: -10

How did CN(C)C(=O)c1cn(-c2ccccc2)nc1-c1cccs1 do in these assays?
BoNT-A LC inh2: inconclusive; Bead autofluor: 23620*; MazF activator: 3; BoNT-F LC inh: 0; Vc quorum ag: 0; Anthrax LF inh2: -3

How did CCOc1cc(N2CCOCC2)c(OCC)cc1NC(=O)COc1ncnc2ccccc12 do in these assays?
BoNT-A LC inh2: -1; Bead autofluor: 19880*; MazF activator: -5; BoNT-F LC inh: -4; Vc quorum ag: inactive; Anthrax LF inh2: -6

What do the screens show for `O=C(NC1CCS(=O)(=O)C1)c1cccc(S(=O)(=O)N2CCCC2)c1` (stereo not given)?
BoNT-A LC inh2: 0; Bead autofluor: 2679; MazF activator: 2; BoNT-F LC inh: 3; Vc quorum ag: 0; Anthrax LF inh2: -1

Results for O=C1CCCCC(=O)N(c2ccccc2)c2ccccc21 ?
BoNT-A LC inh2: 1; Bead autofluor: 16379*; MazF activator: -6; BoNT-F LC inh: 1; Vc quorum ag: -6; Anthrax LF inh2: 1

Results for Nc1ccc(S(=O)(=O)N2CCCC2)cc1Cl ?
BoNT-A LC inh2: -1; Bead autofluor: 3978; MazF activator: 8; BoNT-F LC inh: -3; Vc quorum ag: 0; Anthrax LF inh2: -7

How did CSc1nc2ccc(Nc3nc(N4CCOCC4)nc(N4CCOCC4)n3)cc2s1 do in these assays?
BoNT-A LC inh2: -1; Bead autofluor: 23477*; MazF activator: 4; BoNT-F LC inh: -1; Vc quorum ag: 2; Anthrax LF inh2: -3

What do the screens show for `C=CCN(c1ccc(C(=O)NC(C)C)cc1)S(C)(=O)=O`?
BoNT-A LC inh2: 0; Bead autofluor: 23751*; MazF activator: 11; BoNT-F LC inh: -2; Vc quorum ag: 0; Anthrax LF inh2: -5

What do the screens show for `COCc1nnc(NC(=O)c2cc(Cl)ccc2OC)s1`?
BoNT-A LC inh2: -2; Bead autofluor: 23665*; MazF activator: 9; BoNT-F LC inh: -5; Vc quorum ag: 2; Anthrax LF inh2: -1
